An excerpt weighted towards active compounds, which were near 2.6% of everything screened.
PKA-R2B activ – activators of human PKA-R2B complex | actives 0.079% (n = 340,000) | activation, % at 11.4 µM | P22694+P31323 | AID 504700 | PKA-R2B holoenzyme dissociation, Cy5-IP20 fluorescence polarization; R2B truncated from residue 108, S112A mutant; 0% DMSO only, 100% 113 µM cGMP;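 active means activation above a cutoff set at the mean over all compounds plus 3 SD, cut at about 18% in these data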;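 further: higher means more holoenzyme dissociation and a rise in polarization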
PAFAH2 inh – PAFAH2 (human) inhibition; Q99487; recombinant PAFAH2, FP-rhodamine activity probe, fluorescence polarization; inhibition, % at 3.39 µM; actives 0.99% (n = 340,000);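 active means inhibition above the mean over all tested compounds plus 3 SD, cut at about 30% in these data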;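 further: inhibitors block probe labeling of enzyme so polarization drops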
PKA-R1A activ – PKA-R1A complex activation; activation, % at 11.4 µM; actives 0.083% (n = 340,000); AID 504707; P00514+P68181; PKA-R1A dissociation, Cy5-IP20 fluorescence polarization; scaled: DMSO 0%, 113 µM cGMP 100%;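 active means percent activation above the mean of all tested compounds plus 3 SD, cut at about 19% in these data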;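 further: higher means more PKAc released from R1A so a rise in polarization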
pPAFAH FP inh – pPAFAH (human) enzyme inhibition. AID 463082. inhibition, % at 3.39 µM. recombinant pPAFAH, FP-rhodamine probe fluorescence polarization. actives 1.5% (n = 330,000). Q13093;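 active means inhibition above the mean inhibition across the screen plus 3 SD, cut at about 25% in these data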;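 further: inhibitors block binding of the rhodamine activity-based probe so polarization drops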
PAFAH1B3 FP inh – blocks human PAF acetylhydrolase 1B catalytic subunit 3; inhibition, % at 3.39 µM; actives 0.28% (n = 340,000); AID 492972; Q15102; recombinant PAFAH1B3, FP-rhodamine probe, fluorescence polarization;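 active means inhibition above the screen-wide average of all tested compounds plus 3 SD, cut at about 25% in these data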
Target sequence (Q15102 whole entry, looked up): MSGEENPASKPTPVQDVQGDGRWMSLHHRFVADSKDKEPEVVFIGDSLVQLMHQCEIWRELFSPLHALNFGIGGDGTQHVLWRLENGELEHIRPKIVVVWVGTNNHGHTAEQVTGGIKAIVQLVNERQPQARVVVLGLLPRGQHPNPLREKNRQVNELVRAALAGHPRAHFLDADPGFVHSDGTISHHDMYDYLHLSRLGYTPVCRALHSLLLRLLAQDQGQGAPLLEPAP
PAFAH1B2 FP inh – blocks human PAF acetylhydrolase 1b catalytic subunit 2. P68402. recombinant PAFAH1B2, FP-rhodamine activity probe, fluorescence polarization. actives 1.2% (n = 340,000). AID 492953. inhibition, % at 3.39 µM;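 active means inhibition above the mean of all tested compounds plus 3 SD, cut at about 24% in these data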
Target sequence (P68402 whole entry, looked up): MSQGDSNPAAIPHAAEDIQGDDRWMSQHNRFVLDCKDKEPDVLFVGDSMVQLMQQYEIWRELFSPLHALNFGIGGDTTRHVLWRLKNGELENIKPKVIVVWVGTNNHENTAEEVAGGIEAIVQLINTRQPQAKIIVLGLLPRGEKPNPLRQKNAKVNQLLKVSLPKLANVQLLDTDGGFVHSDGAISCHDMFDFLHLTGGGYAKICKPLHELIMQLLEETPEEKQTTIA
Each line names hits and unclear results; the compound was inactive in the other large screens; ! = not active in a repeat.

O=C(CCN1C(=O)/C(=C/c2ccccc2Cl)SC1=S)NC1=NCCS1	PAFAH1B2 FP inh 34
O=C1CCC(c2ccc3c(c2)CCC3)=NN1	none
Cc1ccc2[nH]c(O)c(N=NC(=O)c3ccc(NS(=O)(=O)c4cccs4)cc3)c2c1	pPAFAH FP inh 26, PAFAH1B2 FP inh 26
Cc1ccc(-c2csc(N3N=C(c4ccccc4)/C(=C\c4ccc(N(C)C)cc4)C3=O)n2)cc1	pPAFAH FP inh 28 (no result: PKA-R2B activ, PAFAH2 inh, PKA-R1A activ, PAFAH1B3 FP inh, PAFAH1B2 FP inh)
O=[N+]([O-])c1ccc(S(=O)(=O)Nc2ccc(-c3ccc(N4CCCC4)nn3)cc2)cc1	none
N=C1/C(=C\c2coc3ccc(O)cc3c2=O)C(=O)N=C2SC=CN12	pPAFAH FP inh 26
Cc1cccc(OCC(=O)Nc2c3c(nn2C(C)(C)C)CS(=O)(=O)C3)c1	none
COc1cccc(-c2nnc(Nc3nc4c(F)cccc4s3)o2)c1	pPAFAH FP inh 29.4
Cc1ccc(N2C(=O)/C(=C/c3ccco3)SC2=S)cc1	none
N#Cc1ccccc1COC(=O)c1ccc2c(c1)OCO2	none
Cc1cccc(NC(=O)COC(=O)Cc2cccs2)c1C	pPAFAH FP inh 25
CCc1ccc(-c2cc(C(=O)Nn3cnnc3)c3ccccc3n2)cc1	PAFAH1B2 FP inh 72
COc1ccc(/C=N/N=C2/NC(=O)C(CC(=O)O)S2)cc1OCc1ccc(Cl)cc1 (stereo not drawn)	none
O=C(NCC1CCCO1)c1cccc(S(=O)(=O)Nc2ccc(F)cc2)c1 (stereo not drawn)	pPAFAH FP inh 24.8
COc1cccc(NC(=O)CN(C)C(=O)CC2CC3CCC2C3)c1 (stereo not drawn)	none
CC(O)(CS(=O)(=O)Cc1ccccc1Cl)C(=O)Nc1cccc(C(F)(F)F)c1 (stereo not drawn)	none
COc1ccc(N(CC(=O)N/N=C(\C)c2ccc(OC)c(OC)c2)S(=O)(=O)c2ccccc2)cc1	none
CC(C)c1cc2c(c(O)c1O)[C@@]13CCCC(C)(C)C1CC2OC3=O (stereo partly drawn)	PAFAH2 inh 61.0, pPAFAH FP inh 30.1, PAFAH1B2 FP inh 54.0
CCN(C1CCCCC1)S(=O)(=O)c1ccc(S(=O)(=O)N2CCN(CCC#N)CC2)cc1	PAFAH1B2 FP inh 25.3
COC(=O)CSC1=C(C#N)C(c2ccc(F)cc2)CC(=O)N1 (stereo not drawn)	none
CCN(CC)c1ccc(C(=O)OCC(=O)NCC2CCCO2)cc1 (stereo not drawn)	PAFAH2 inh 73, pPAFAH FP inh 32
Cc1nnc(-c2cccc(Br)c2)c2cn(-c3cccc(Br)c3)nc12	pPAFAH FP inh 32
Cc1ccc(NS(=O)(=O)c2ccc(CCC(=O)NCCO)cc2)cc1	pPAFAH FP inh 24.9
COc1ccccc1NC(=O)COC(=O)Cc1cccs1	none
C/C(N)=C(/C#N)C(=O)COC(=O)CCSc1ccccc1	PAFAH1B2 FP inh 27!
Cc1ccc2[nH]c(O)c(N=Nc3ccccc3[N+](=O)[O-])c2c1	none (no result: pPAFAH FP inh)
Cc1[nH]nc2c1C(c1ccc(Cl)cc1)C(C#N)=C(N)O2 (stereo not drawn)	PAFAH1B2 FP inh 28
O=C(OCc1nnc(-c2ccccc2)o1)c1cc(=O)c2ccccc2o1	none
CCCCN(C(=O)CSc1n[nH]c(-c2ccc(C)cc2)n1)c1c(N)n(CCCC)c(=O)[nH]c1=O	none
CCOC(=O)C1=CC[C@H]2c3c(c4ccccc4n3C)C(=O)C1N2C(=O)OC(C)(C)C	none
COc1ccc(N(CC(=O)Nc2cc(C)cc(C)c2)S(=O)(=O)c2ccccc2[N+](=O)[O-])c(OC)c1	none
Cc1ccc(S(=O)(=O)N2CCC(C(=O)OCCOc3ccccc3)CC2)cc1C	pPAFAH FP inh 28.1
CC1=C(C(=O)Nc2cc(C(=O)NCCC(C)C)ccc2C)SCCO1	none
O=Nc1c(O)[nH]c2ccc(F)cc12	none
Cc1ccc(C)c(NC(=O)CSc2sc3c(O)cc(=O)[nH]c3c2C#N)c1	none
CCOc1ccc(S(=O)(=O)Nc2cc(Sc3ncn[nH]3)c3oc(=O)sc3c2)cc1	pPAFAH FP inh 33 (no result: PKA-R2B activ, PAFAH2 inh, PKA-R1A activ, PAFAH1B3 FP inh, PAFAH1B2 FP inh)
COc1cc2c(c3ccccc13)CCCC2=O	none (no result: pPAFAH FP inh)

Assay outcomes (PubChem BioAssay)
